Drawing on PubChem BioAssay AID492952 (Southern Research Specialized Biocontainment Screening …, 2010), this text covers outcome for 108 molecules.

Out of some 2,300 compounds screened, about 1,500 (65%) were called active. No rule for the calls is given here. The set was probably picked from earlier hits. The list shows a part of the results. Results with a measured potency or affinity are listed apart.

The nature of this assay: replicating M. tuberculosis growth inhibition, dose response, non-replicating M. tuberculosis project, H37Rv (AID 492952).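 Also: Mycobacterium tuberculosis grown in culture; growth inhibition read after a week of incubation.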 As to conditions: series mostly up to 50 µM.
For `O=C(O)c1ccccc1C(=O)NNc1ccc(F)cc1`, the call was inactive. With `CCOC(=O)c1ccc(NC2OC(=O)c3ccccc32)cc1` (stereo not drawn), the molecule was classed as inactive.

As to `CCOC(=O)c1ccc(N=C(CC)c2c(O)n(C)c(=O)n(C)c2=O)cc1`, the molecule was classed as inactive. On to `Nc1scc(-c2ccncc2)c1Cl`, for which the result was inactive.

As to `CC(C)Oc1ccc(CNC(=O)Oc2ccccc2)cc1`, the result was inactive. Then `COc1ccc(C(C)NC(=O)CCc2ccccc2)cc1` (stereo not drawn), with “inactive”; and `C/C(=N\NC(=O)c1ccccc1O)C1C(=O)c2ccccc2C1=O`, with “inactive”; and `O=C(O)CCCCCN1C(=O)CSC1=S`, with “inactive”. Turning to `Cc1cccc(CC(=O)NCC2CCCCC2)c1`, the outcome was inactive. Regarding `Clc1ccccc1CSc1nnc([C@@H]2CCCN2)o1`, the outcome was inactive. For `S=c1[nH]c2ccccc2o1` the value was “inactive”.

Take `Cc1ccc(CNCc2cc(Cl)ccc2O)cc1`: the molecule was called inactive. On to `Cc1cc(OCCOCCNCc2ccccc2)ccc1C(C)C`, for which the outcome was inactive. `COc1ccc(NCC(=O)N2CCCC2)cc1Cl`: the molecule was classed as inactive. As to `CCc1ccc(NC(=O)CCc2ccc(C)o2)cc1`, the molecule was called inactive. For `CC(=O)c1ccc(NC(=O)CCc2ccc(C)o2)cc1` the value was “inactive”; for `FC(F)(F)c1nc(SCc2ccc(Cl)cc2Cl)n[nH]1`, “inactive”; for `CCCCOc1ccc(CSCCN)cc1Cl`, “inactive”. For `Cc1ccc(OCCCCn2ccnc2)c([N+](=O)[O-])c1` the value was “inactive”. Then `Clc1ccc(SCCCCn2ccnc2)cc1`, with “inactive”; and `O=C(COc1ccc2ccccc2c1)NNC(=O)c1cccs1`, with “inactive”; and `CCc1ccc(OCCCC(=O)Nc2nccs2)cc1`, with “inactive”. In the case of `CCCCCCCCCCn1cc(C(C)=O)c(=O)[nH]c1=O`, the result was inactive.

In the case of `CCOC(=O)C1(O)CC(C)=NN1C(=O)c1cccc(Br)c1` (stereo not drawn), the molecule was classed as inactive. Then `CCOC(=O)Cc1cc(=O)n2[nH]cc(-c3ccc(Cl)cc3)c2n1`, with “inactive”.

Consider `N#Cc1ccc(N=c2ssnc2Cl)cc1`, for which the molecule was classed as inactive. Turning to `CC1(C)C[C@H]2C=C(C=O)[C@]3(C=O)C[C@]3(C)[C@H]2C1`, the molecule was classed as inactive. Consider `CCc1nnc(N/N=C/c2c(F)cccc2Cl)n1N`, for which the molecule was classed as inactive. Consider `CC(C)(C)c1cc(CN2CCC(O)CC2)cc(C(C)(C)C)c1O`, for which the result was inactive. For `COc1ccc(NC(=O)COc2ccc3c(c2)CCC3)cc1` the value was “inactive”; for `O=C(COc1ccc(Br)cc1)N/N=C1/SCC(=O)N1Cc1ccccc1`, “inactive”.

Turning to `O=C(COc1ccc(Cl)cc1)Nc1ccccc1Cl`, the molecule was called inactive. Then `Cc1ccc(OCC(=O)N2CCCc3ccccc32)cc1`, with “inactive”. As to `O=C(COC(=O)c1cccc([N+](=O)[O-])c1)NCc1cccs1`, the call was inactive.

`O=C(COc1ccc(Cl)cc1)OCC(=O)N1CCCc2ccccc21`: the molecule was called inactive. Then `Cn1c(SCc2c(F)cccc2Cl)nc2c(c1=O)SCC2`, with “inactive”; and `COc1cccc(/C=N/NC(=O)c2ccoc2C)c1O`, with “inactive”; and `Cc1ccc(C(=O)N/N=C/C=C/c2ccccc2)cc1`, with “inactive”. On to `CCc1ccc(N=CC2=C(O)CC(c3ccco3)CC2=O)cc1` (stereo not drawn), for which the outcome was inactive. On to `CC(=O)N(c1nnc(-c2ccc(C)cc2)s1)C1CCCC1`, for which the molecule was classed as inactive.

As for `O=C(NCCC1=CCCCC1)c1ccc(F)cc1`, the outcome was inactive. Then `O=C(NCCC1=CCCCC1)c1ccc(Br)o1`, with “inactive”; and `COc1ccccc1-c1nnc(-c2ccc(C)cc2)o1`, with “inactive”; and `COc1ccccc1-c1cc(SC)c(C#N)c(=O)o1`, with “inactive”. Then `O=C(COC(=O)c1cccc(C(F)(F)F)c1)NCc1ccccc1`, with “inactive”; and `FC(F)(F)c1ccc(NCCc2ccccc2)nc1`, with “inactive”. Turning to `CCOC(=O)Cc1csc(NC(=O)COc2ccc3c(c2)CCC3)n1`, the molecule was classed as inactive. Then `O=C(CNC(=O)c1ccc(Br)cc1)c1ccc(Br)cc1`, with “inactive”; and `Nc1nnc(SCCCC(=O)c2ccc(Br)cc2)s1`, with “inactive”; and `Cc1ccc(C(=O)N/N=C\c2ccc[nH]2)cn1`, with “inactive”. Then `Cc1cccc(C)c1NC(=O)c1sc(N)nc1-c1ccccc1`, with “inactive”. Then `COc1cccc(/C=N/N2C(=O)CSC2=S)c1O`, with “inactive”; and `O=C(N/N=C\c1ccco1)c1cncc(Br)c1`, with “inactive”.

Take `Cc1ccc(C(=O)c2cncc(Br)c2)cc1`: the molecule was called inactive. In the case of `Nn1c(SCCOc2ccc(Cl)cc2)nnc1-c1cccnc1`, the molecule was called inactive. Take `CSCCC(=O)N1CCCC(N2CCN(c3cccc(C(F)(F)F)c3)CC2)C1` (stereo not drawn): the molecule was classed as inactive.

`COC(=O)c1ccc(CO/N=C/c2ccc(OC)cc2)o1`: the result was inactive.

Take `CCCNC(=O)c1ccc(COc2ccc(C)cc2)o1`: the result was inactive. For `Cc1cccc2c(CC(=O)O)noc12` the value was “inactive”; for `O=C(NNc1ccc([N+](=O)[O-])cc1)c1ccccc1Cl`, “inactive”.

Take `CC1(C)CC(=O)c2cc(C(=O)NNc3ccccc3)c(=O)n(-c3ccccc3)c2C1`: the outcome was inactive. Then `Clc1ccc2c(N3CCCC3)ccnc2c1`, with “inactive”. For `Cc1ccc(O)c(C(=O)c2cc(C#N)c(=O)n(-c3nccs3)c2)c1` the value was “inactive”; for `Cn1c(=O)c2c(=O)cc(NNC(=O)CC#N)[nH]c2n(C)c1=O`, “inactive”. Then `Cc1ccc(/C=C2\SC(=S)N(C3CCS(=O)(=O)C3)C2=O)o1` (stereo not drawn), with “inactive”; and `O=C(COC(=O)c1cccs1)NCCC1=CCCCC1`, with “inactive”.

Regarding `Cc1ccsc1C(=O)OCC(=O)NCCC1=CCCCC1`, the result was inactive. On to `O=C(Nc1nnc(-c2ccc(Cl)cc2)o1)c1cccc(N2C(=O)CCC2=O)c1`, for which the molecule was classed as inactive. As to `Cc1ccc(N=N/C(=C\O)C(=O)c2ccncc2)cc1`, the molecule was classed as inactive. Then `O=C(c1ccc(Cl)cc1)c1nnc(-c2ccncc2)o1`, with “inactive”. For `CC1(c2nnc(-c3ccccc3)o2)CC(c2ccc(Cl)cc2)=NO1` (stereo not drawn) the value was “inactive”; for `FC(F)(F)c1ccc(-c2nnc(-c3cccnc3)o2)cc1`, “inactive”; for `CCOc1ccc(CC(=O)N2N=C(C)CC2(O)C(F)(F)F)cc1` (stereo not drawn), “inactive”. For `CC1=NN(C(=O)COc2ccccc2)C(O)(c2ccccc2)C1` (stereo not drawn) the value was “inactive”; for `Cc1nn(C)cc1/C=N/NC(=O)c1sc2ccccc2c1Cl`, “inactive”; for `Nc1nonc1C(=O)NCCN=Cc1cc(Cc2ccccc2)cc(Br)c1O`, “inactive”. As to `Cc1cc(C(=O)N/N=C/C=C/c2ccccc2)c(C)o1`, the call was inactive. Then `Cc1occc1C(=O)N/N=C/c1ccc[nH]1`, with “inactive”. For the molecule `O=C1/C(=C/c2ccco2)CCC1C1CCCC1` (stereo not drawn), the result was inactive. Then `Cc1cccc2nc(-c3cccnc3)c(NCCC(C)C)n12`, with “inactive”. With `CC1=NN(C(=O)c2ccc(C)o2)C(O)(c2ccccc2)C1` (stereo not drawn), the outcome was inactive. Then `Cc1ccc2nc3c(c(N)c2c1)CCN3c1ccccc1`, with “inactive”; and `CCc1ccc(OCC(=O)c2c(O)c3ccccc3oc2=O)cc1`, with “inactive”. For `O=C(CCC1CCCCC1)NCc1cccs1` the value was “inactive”; for `C=CCN=C1SC(CC)C(=O)N1S(=O)(=O)c1ccc(C)cc1` (stereo not drawn), “inactive”; for `COc1ccc(CN=C2NN=C(c3ccc(Cl)cc3)CS2)cc1`, “inactive”.

Consider `O=C(O)c1ccc(CN2C(=O)CSC2=S)cc1`, for which the molecule was called inactive. For `c1ccc(Cn2c(SCCN3CCOCC3)nnc2-c2cccnc2)cc1` the value was “inactive”; for `CN(C)CCN1C(=O)c2oc3ccccc3c(=O)c2C1c1cccc(Br)c1` (stereo not drawn), “inactive”; for `CC12CC3CC(C)(C1)CC(C(=O)N1CCCC1)(C3)C2`, “inactive”.

Take `Cc1ccc(NC(=O)COc2ccccc2)cc1Cl`: the molecule was called inactive.

On to `Cc1ccc(NC(=O)CNc2ccc(OC(C)C)cc2)cc1`, for which the result was inactive. With `CNCc1ccccc1Sc1cc(O)ccc1O`, the molecule was called inactive.

For the molecule `CC1(C)CC(=O)C2=C(C1)OC(N)=C(C#N)C2C#Cc1ccccc1` (stereo not drawn), the call was inactive. Then `Cc1ccccc1OCCC(=O)OCC(=O)NNC(=O)c1cccs1`, with “inactive”. Then `CC1=NN(C(=O)COc2ccccc2C)C(O)(c2ccc(Cl)cc2)C1` (stereo not drawn), with “inactive”; and `CCOC(=O)Cc1ccc(NCc2ccc(Cl)cc2)cc1`, with “inactive”. Then `CC1=CC(C)(C)Nc2ccc(OC(=O)CN3C(=O)c4ccccc4C3=O)cc21`, with “inactive”. For the molecule `Cc1ccc2c(c1)C(=O)C(=O)N2CCCOc1ccccc1`, the molecule was called inactive.

Take `N=c1oc2ccccc2cc1C(=O)Nc1ccccc1`: the molecule was classed as inactive. Then `c1ccc(OCc2nnc3sc(-c4cccs4)nn23)cc1`, with “inactive”; and `O=c1[nH][nH]c(-c2ccccc2O)c1C(C[N+](=O)[O-])c1cccc(Cl)c1` (stereo not drawn), with “inactive”. For `Clc1ccc(OC2CCN(Cc3nc(CC4CC4)no3)CC2)cc1` the value was “inactive”. `CCOc1ccc(OCC(=O)OCc2cc(=O)n3cc(Br)ccc3n2)cc1`: the molecule was called inactive. For `CCOC(=O)Cn1nc(/C=C/c2ccccc2)ccc1=O` the value was “inactive”; for `COc1ccc(-c2nnn(Cc3ccccc3)n2)cc1`, “inactive”; for `O=C(CNC(=O)c1ccccc1)OC1CCCCC1`, “inactive”. For `O=C1CC(Sc2ncccn2)C(=O)N1c1ccccc1C(F)(F)F` (stereo not drawn) the value was “inactive”.
